# From the supplement of paper PMC6607015
# Where a name gives a salt, the structure may show the parent alone.
# Experiments:
# Details in all cases: compound concentration in added solution (µM; 5 µl added to 20 µl cells): 10; 18 h
# A431 [1] = assay: LBPA endosome anti-LBPA integrated intensity (sum per cell), Z-score; higher = more LBPA staining
# Procedure, shortened: (§1)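 HeLa MZ or A431 cells (3,500/well in 20 µl) were seeded onto 5 µl of 10 µM compound solution in duplicate 384-well imaging plates, incubated 18 h, then fixed in 4% PFA. Cells were stained with 6C4 anti-LBPA antibody, filipin, propidium iodide and CellTracker green, and four 20× images were taken per well. MetaXpress segmentation gave per-cell integrated LBPA or filipin intensity, either whole-cell or within LBPA endosomes. Values are Z-scores normalised in AcuityXpress.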
# HeLa MZ [2] = assay: as above
# Procedure, shortened: as §1
# A431 [3] = assay: whole-cell filipin (free cholesterol) integrated intensity, Z-score; higher = more cholesterol staining
# Procedure, shortened: as §1
# HeLa MZ [4] = assay: as above
# Procedure, shortened: as §1
# A431 [5] = assay: filipin (cholesterol) integrated intensity within LBPA endosomes, Z-score; higher = more cholesterol in LBPA endosomes
# Procedure, shortened: as §1
# HeLa MZ [6] = assay: as above
# Procedure, shortened: as §1
smiles,measurement,setting,value
C[N+]1(C)CCC(=C(c2ccccc2)c2ccccc2)CC1 [Diphemanil methylsulfate],LBPA endosome anti-LBPA integrated intensity (z-score),A431 [1],-0.603
same,LBPA endosome anti-LBPA integrated intensity (z-score),HeLa MZ [2],-1.21
same,whole-cell filipin (z-score),A431 [3],-0.868
same,whole-cell filipin (z-score),HeLa MZ [4],-0.964
same,filipin (z-score),A431 [5],-0.428
same,filipin (z-score),HeLa MZ [6],-0.688
CCOc1ccc2c(c1)C(C)=CC(C)(C)N2 [Ethoxyquin],LBPA endosome anti-LBPA integrated intensity (z-score),A431 [1],-0.421
same,LBPA endosome anti-LBPA integrated intensity (z-score),HeLa MZ [2],0.201
same,whole-cell filipin (z-score),A431 [3],-0.319
same,whole-cell filipin (z-score),HeLa MZ [4],-0.546
same,filipin (z-score),A431 [5],-0.467
same,filipin (z-score),HeLa MZ [6],-0.418
CO[C@H]1/C=C/O[C@@]2(C)Oc3c(C)c(O)c4c(c3C2=O)C2=NC3(CCN(CC(C)C)CC3)NC2=C(NC(=O)/C(C)=C\C=C\[C@H](C)[C@H](O)[C@@H](C)[C@@H](O)[C@@H](C)[C@H](OC(C)=O)[C@@H]1C)C4=O [Rifabutin],LBPA endosome anti-LBPA integrated intensity (z-score),A431 [1],-0.125
same,LBPA endosome anti-LBPA integrated intensity (z-score),HeLa MZ [2],1.08
same,whole-cell filipin (z-score),A431 [3],0.49
same,whole-cell filipin (z-score),HeLa MZ [4],0.136
same,filipin (z-score),A431 [5],-0.0844
same,filipin (z-score),HeLa MZ [6],0.633
Nc1cc(C(Cl)=C(Cl)Cl)c(S(N)(=O)=O)cc1S(N)(=O)=O [Clorsulon],LBPA endosome anti-LBPA integrated intensity (z-score),A431 [1],-0.372
same,LBPA endosome anti-LBPA integrated intensity (z-score),HeLa MZ [2],0.212
same,whole-cell filipin (z-score),A431 [3],-0.73
same,whole-cell filipin (z-score),HeLa MZ [4],-0.454
same,filipin (z-score),A431 [5],-0.454
same,filipin (z-score),HeLa MZ [6],-0.586
NS(=O)(=O)c1cc2c(cc1C(F)(F)F)NC(Cc1ccccc1)NS2(=O)=O (centres undefined) [Bendroflumethiazide],LBPA endosome anti-LBPA integrated intensity (z-score),A431 [1],-0.595
same,LBPA endosome anti-LBPA integrated intensity (z-score),HeLa MZ [2],-0.755
same,whole-cell filipin (z-score),A431 [3],-0.332
same,whole-cell filipin (z-score),HeLa MZ [4],-0.0234
same,filipin (z-score),A431 [5],-0.529
same,filipin (z-score),HeLa MZ [6],-0.486
c1ccc(-c2ccc(C(c3ccccc3)n3ccnc3)cc2)cc1 (centres undefined) [Bifonazole],LBPA endosome anti-LBPA integrated intensity (z-score),A431 [1],-0.285
same,LBPA endosome anti-LBPA integrated intensity (z-score),HeLa MZ [2],0.816
same,whole-cell filipin (z-score),A431 [3],0.345
same,whole-cell filipin (z-score),HeLa MZ [4],0.00932
same,filipin (z-score),A431 [5],-0.374
same,filipin (z-score),HeLa MZ [6],-0.192
Nc1nc(=O)c2c([nH]1)NC[C@@H](CNc1ccc(C(=O)N[C@@H](CCC(=O)O)C(=O)O)cc1)N2C=O [Folinic acid calcium salt],LBPA endosome anti-LBPA integrated intensity (z-score),A431 [1],-0.476
same,LBPA endosome anti-LBPA integrated intensity (z-score),HeLa MZ [2],-0.265
same,whole-cell filipin (z-score),A431 [3],-0.437
same,whole-cell filipin (z-score),HeLa MZ [4],-0.13
same,filipin (z-score),A431 [5],-0.451
same,filipin (z-score),HeLa MZ [6],-0.42
Nc1nc(N)c2nc(-c3ccccc3)c(N)nc2n1 [Triamterene],LBPA endosome anti-LBPA integrated intensity (z-score),A431 [1],0.172
same,LBPA endosome anti-LBPA integrated intensity (z-score),HeLa MZ [2],-1.01
same,whole-cell filipin (z-score),A431 [3],-0.647
same,whole-cell filipin (z-score),HeLa MZ [4],-1.14
same,filipin (z-score),A431 [5],-0.443
same,filipin (z-score),HeLa MZ [6],-0.487
CCCC(=O)Nc1ncnc2c1ncn2[C@@H]1O[C@@H]2COP(=O)(O)O[C@H]2[C@H]1OC(=O)CCC [Bucladesine sodium salt],LBPA endosome anti-LBPA integrated intensity (z-score),A431 [1],-0.466
same,LBPA endosome anti-LBPA integrated intensity (z-score),HeLa MZ [2],-0.34
same,whole-cell filipin (z-score),A431 [3],-0.132
same,whole-cell filipin (z-score),HeLa MZ [4],0.0614
same,filipin (z-score),A431 [5],-0.405
same,filipin (z-score),HeLa MZ [6],-0.372
CC[N+](CC)(CC)CCC(O)(c1ccccc1)C1CCCCC1 (centres undefined) [Tridihexethyl chloride],LBPA endosome anti-LBPA integrated intensity (z-score),A431 [1],-0.607
same,LBPA endosome anti-LBPA integrated intensity (z-score),HeLa MZ [2],-0.578
same,whole-cell filipin (z-score),A431 [3],-0.338
same,whole-cell filipin (z-score),HeLa MZ [4],-0.512
same,filipin (z-score),A431 [5],-0.437
same,filipin (z-score),HeLa MZ [6],-0.697
CCc1cccc2c3c([nH]c12)C(CC)(CC(=O)O)OCC3 (centres undefined) [Etodolac],LBPA endosome anti-LBPA integrated intensity (z-score),A431 [1],-0.65
same,LBPA endosome anti-LBPA integrated intensity (z-score),HeLa MZ [2],-1.97
same,whole-cell filipin (z-score),A431 [3],-0.842
same,whole-cell filipin (z-score),HeLa MZ [4],-0.545
same,filipin (z-score),A431 [5],-0.553
same,filipin (z-score),HeLa MZ [6],-0.628
CC(C(=O)O)c1ccc(C(=O)c2cccs2)cc1 (centres undefined) [Suprofen],LBPA endosome anti-LBPA integrated intensity (z-score),A431 [1],-0.328
same,LBPA endosome anti-LBPA integrated intensity (z-score),HeLa MZ [2],0.404
same,whole-cell filipin (z-score),A431 [3],0.0494
same,whole-cell filipin (z-score),HeLa MZ [4],0.84
same,filipin (z-score),A431 [5],-0.289
same,filipin (z-score),HeLa MZ [6],-0.21
COC(=O)C1=C(C)NC(C)=C(C(=O)OC(C)C)C1c1cccc2nonc12 (centres undefined) [Isradipine],LBPA endosome anti-LBPA integrated intensity (z-score),A431 [1],-0.123
same,LBPA endosome anti-LBPA integrated intensity (z-score),HeLa MZ [2],0.656
same,whole-cell filipin (z-score),A431 [3],0.258
same,whole-cell filipin (z-score),HeLa MZ [4],-0.179
same,filipin (z-score),A431 [5],-0.13
same,filipin (z-score),HeLa MZ [6],-0.161
CC1=C(C(=O)O)N2C(=O)[C@@H](NC(=O)[C@H](N)c3ccccc3)[C@H]2SC1 [Cephalexin monohydrate],LBPA endosome anti-LBPA integrated intensity (z-score),A431 [1],-0.543
same,LBPA endosome anti-LBPA integrated intensity (z-score),HeLa MZ [2],-0.797
same,whole-cell filipin (z-score),A431 [3],-0.64
same,whole-cell filipin (z-score),HeLa MZ [4],-0.482
same,filipin (z-score),A431 [5],-0.499
same,filipin (z-score),HeLa MZ [6],-0.511
"O=C1C(O)=C(O)C(=O)C(O)=C1O [Tetrahydroxy-1,4-quinone monohydrate]",LBPA endosome anti-LBPA integrated intensity (z-score),A431 [1],-0.376
same,LBPA endosome anti-LBPA integrated intensity (z-score),HeLa MZ [2],0.48
same,whole-cell filipin (z-score),A431 [3],-0.203
same,whole-cell filipin (z-score),HeLa MZ [4],-0.164
same,filipin (z-score),A431 [5],-0.404
same,filipin (z-score),HeLa MZ [6],-0.442
COc1cc2nc(N(C)CCCNC(=O)C3CCCO3)nc(N)c2cc1OC (centres undefined) [Alfuzosin hydrochloride],LBPA endosome anti-LBPA integrated intensity (z-score),A431 [1],1.37
same,LBPA endosome anti-LBPA integrated intensity (z-score),HeLa MZ [2],1.11
same,whole-cell filipin (z-score),A431 [3],-0.35
same,whole-cell filipin (z-score),HeLa MZ [4],-0.351
same,filipin (z-score),A431 [5],0.00526
same,filipin (z-score),HeLa MZ [6],0.128
C[C@H](CCC(=O)O)[C@H]1CC[C@H]2[C@@H]3C(=O)C[C@@H]4CC(=O)CC[C@]4(C)[C@H]3CC(=O)[C@]12C [Dehydrocholic acid],LBPA endosome anti-LBPA integrated intensity (z-score),A431 [1],-0.567
same,LBPA endosome anti-LBPA integrated intensity (z-score),HeLa MZ [2],-0.186
same,whole-cell filipin (z-score),A431 [3],-0.785
same,whole-cell filipin (z-score),HeLa MZ [4],-0.553
same,filipin (z-score),A431 [5],-0.549
same,filipin (z-score),HeLa MZ [6],-0.532
CC[N+](C)(CC)CCOC(=O)C1c2ccccc2Oc2ccccc21 [Methantheline bromide],LBPA endosome anti-LBPA integrated intensity (z-score),A431 [1],-0.356
same,LBPA endosome anti-LBPA integrated intensity (z-score),HeLa MZ [2],-0.164
same,whole-cell filipin (z-score),A431 [3],-0.155
same,whole-cell filipin (z-score),HeLa MZ [4],-0.214
same,filipin (z-score),A431 [5],-0.359
same,filipin (z-score),HeLa MZ [6],-0.379
CC(N/C(=N\C#N)Nc1ccncc1)C(C)(C)C (centres undefined) [Pinacidil],LBPA endosome anti-LBPA integrated intensity (z-score),A431 [1],-0.477
same,LBPA endosome anti-LBPA integrated intensity (z-score),HeLa MZ [2],-0.897
same,whole-cell filipin (z-score),A431 [3],-0.717
same,whole-cell filipin (z-score),HeLa MZ [4],-0.503
same,filipin (z-score),A431 [5],-0.45
same,filipin (z-score),HeLa MZ [6],-0.559
CNC[C@H](O)[C@@H](O)[C@H](O)[C@H](O)CO [Meglumine],LBPA endosome anti-LBPA integrated intensity (z-score),A431 [1],-0.671
same,LBPA endosome anti-LBPA integrated intensity (z-score),HeLa MZ [2],-1.5
same,whole-cell filipin (z-score),A431 [3],-0.386
same,whole-cell filipin (z-score),HeLa MZ [4],-0.451
same,filipin (z-score),A431 [5],-0.555
same,filipin (z-score),HeLa MZ [6],-0.582
CN1C2CCCC1CC(NC(=O)c1nn(C)c3ccccc13)C2 (centres undefined) [Granisetron],LBPA endosome anti-LBPA integrated intensity (z-score),A431 [1],0.179
same,LBPA endosome anti-LBPA integrated intensity (z-score),HeLa MZ [2],1.05
same,whole-cell filipin (z-score),A431 [3],0.826
same,whole-cell filipin (z-score),HeLa MZ [4],0.449
same,filipin (z-score),A431 [5],-0.132
same,filipin (z-score),HeLa MZ [6],0.382
OC(CCN1CCCC1)(c1ccccc1)C1CCCCC1 (centres undefined) [Procyclidine hydrochloride],LBPA endosome anti-LBPA integrated intensity (z-score),A431 [1],-0.0883
same,LBPA endosome anti-LBPA integrated intensity (z-score),HeLa MZ [2],0.3
same,whole-cell filipin (z-score),A431 [3],0.506
same,whole-cell filipin (z-score),HeLa MZ [4],0.736
same,filipin (z-score),A431 [5],0.0344
same,filipin (z-score),HeLa MZ [6],0.437
CC1=C(C(=O)O)N2C(=O)[C@@H](NC(=O)[C@H](N)c3ccc(O)cc3)[C@H]2SC1 [Cefadroxil],LBPA endosome anti-LBPA integrated intensity (z-score),A431 [1],-0.651
same,LBPA endosome anti-LBPA integrated intensity (z-score),HeLa MZ [2],-1.02
same,whole-cell filipin (z-score),A431 [3],-0.697
same,whole-cell filipin (z-score),HeLa MZ [4],-0.675
same,filipin (z-score),A431 [5],-0.507
same,filipin (z-score),HeLa MZ [6],-0.626
Clc1cc(Cl)c(OCC#CI)cc1Cl [Haloprogin],LBPA endosome anti-LBPA integrated intensity (z-score),A431 [1],-0.472
same,LBPA endosome anti-LBPA integrated intensity (z-score),HeLa MZ [2],-1.16
same,whole-cell filipin (z-score),A431 [3],-0.945
same,whole-cell filipin (z-score),HeLa MZ [4],-0.949
same,filipin (z-score),A431 [5],-0.529
same,filipin (z-score),HeLa MZ [6],-0.714
